Measured values published in PMC9911399, “Two distinct binding modes provide the RNA-binding protein RbFox with extraordinary sequence specificity”.
Changes are numbered by the printed parent chain; changes in the protein carry UniProt numbers. Over roughly 16,000 sequences, “ka relative to ugcaugu” has its median near 0.0091; the highest 2% begin near 0.032. Shown is part of a subset that was picked to be rich in the highest values.

T1: RBFOX1 RRM (Homo sapiens, UniProt Q9NWB1 109-208)
T1 sequence: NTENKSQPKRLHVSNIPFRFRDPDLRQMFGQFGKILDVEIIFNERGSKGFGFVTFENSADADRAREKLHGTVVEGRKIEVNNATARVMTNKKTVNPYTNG

B1: CUGAUGG (DNA:RNA)
RNA: GGGAGACCGGAAUUCAGAUUGUCCCUGAUGGUUAAAUCCCGUCGUAGCCACCA
DNA 1: CAATCTGAATTCCGGTCTCCC
DNA 2: TGGTGGCTACGACGGGATT
B2: AGAACUG (DNA:RNA)
RNA: B1 RNA with C25A, U26G, G27A, U29C, G30U
DNA 1: CAATCTGAATTCCGGTCTCCC
DNA 2: TGGTGGCTACGACGGGATT
B3: GCAAAGC (DNA:RNA)
RNA: B1 RNA with C25G, U26C, G27A, U29A, G31C
DNA 1: CAATCTGAATTCCGGTCTCCC
DNA 2: TGGTGGCTACGACGGGATT
B4: UUGCGGA (DNA:RNA)
RNA: B1 RNA with C25U, A28C, U29G, G31A
DNA 1: CAATCTGAATTCCGGTCTCCC
DNA 2: TGGTGGCTACGACGGGATT
B5: CGGCUUU (DNA:RNA)
RNA: B1 RNA with U26G, A28C, G30U, G31U
DNA 1: CAATCTGAATTCCGGTCTCCC
DNA 2: TGGTGGCTACGACGGGATT
B6: GGCUUUU (DNA:RNA)
RNA: B1 RNA with C25G, U26G, G27C, A28U, G30U, G31U
DNA 1: CAATCTGAATTCCGGTCTCCC
DNA 2: TGGTGGCTACGACGGGATT
B7: GGGGCUU (DNA:RNA)
RNA: B1 RNA with C25G, U26G, A28G, U29C, G30U, G31U
DNA 1: CAATCTGAATTCCGGTCTCCC
DNA 2: TGGTGGCTACGACGGGATT
B8: CGGGGCU (DNA:RNA)
RNA: B1 RNA with U26G, A28G, U29G, G30C, G31U
DNA 1: CAATCTGAATTCCGGTCTCCC
DNA 2: TGGTGGCTACGACGGGATT
B9: CGGGCUU (DNA:RNA)
RNA: B1 RNA with U26G, A28G, U29C, G30U, G31U
DNA 1: CAATCTGAATTCCGGTCTCCC
DNA 2: TGGTGGCTACGACGGGATT
B10: GCGGGCU (DNA:RNA)
RNA: B1 RNA with C25G, U26C, A28G, U29G, G30C, G31U
DNA 1: CAATCTGAATTCCGGTCTCCC
DNA 2: TGGTGGCTACGACGGGATT
B11: GGGGGCU (DNA:RNA)
RNA: B1 RNA with C25G, U26G, A28G, U29G, G30C, G31U
DNA 1: CAATCTGAATTCCGGTCTCCC
DNA 2: TGGTGGCTACGACGGGATT
B12: CCGGGCU (DNA:RNA)
RNA: B1 RNA with U26C, A28G, U29G, G30C, G31U
DNA 1: CAATCTGAATTCCGGTCTCCC
DNA 2: TGGTGGCTACGACGGGATT
B13: GGGCUUU (DNA:RNA)
RNA: B1 RNA with C25G, U26G, A28C, G30U, G31U
DNA 1: CAATCTGAATTCCGGTCTCCC
DNA 2: TGGTGGCTACGACGGGATT
B14: GUGGGCU (DNA:RNA)
RNA: B1 RNA with C25G, A28G, U29G, G30C, G31U
DNA 1: CAATCTGAATTCCGGTCTCCC
DNA 2: TGGTGGCTACGACGGGATT
B15: CGUCAGA (DNA:RNA)
RNA: B1 RNA with U26G, G27U, A28C, U29A, G31A
DNA 1: CAATCTGAATTCCGGTCTCCC
DNA 2: TGGTGGCTACGACGGGATT
B16: GGAGUGG (DNA:RNA)
RNA: B1 RNA with C25G, U26G, G27A, A28G
DNA 1: CAATCTGAATTCCGGTCTCCC
DNA 2: TGGTGGCTACGACGGGATT
B17: ACAUGGG (DNA:RNA)
RNA: B1 RNA with C25A, U26C, G27A, A28U, U29G
DNA 1: CAATCTGAATTCCGGTCTCCC
DNA 2: TGGTGGCTACGACGGGATT
B18: CCUAGUG (DNA:RNA)
RNA: B1 RNA with U26C, G27U, U29G, G30U
DNA 1: CAATCTGAATTCCGGTCTCCC
DNA 2: TGGTGGCTACGACGGGATT
B19: AAUUAGC (DNA:RNA)
RNA: B1 RNA with C25A, U26A, G27U, A28U, U29A, G31C
DNA 1: CAATCTGAATTCCGGTCTCCC
DNA 2: TGGTGGCTACGACGGGATT
B20: UUUAACA (DNA:RNA)
RNA: B1 RNA with C25U, G27U, U29A, G30C, G31A
DNA 1: CAATCTGAATTCCGGTCTCCC
DNA 2: TGGTGGCTACGACGGGATT
B21: GGGACGU (DNA:RNA)
RNA: B1 RNA with C25G, U26G, U29C, G31U
DNA 1: CAATCTGAATTCCGGTCTCCC
DNA 2: TGGTGGCTACGACGGGATT
B22: CCGGUGC (DNA:RNA)
RNA: B1 RNA with U26C, A28G, G31C
DNA 1: CAATCTGAATTCCGGTCTCCC
DNA 2: TGGTGGCTACGACGGGATT
B23: CGGGUGC (DNA:RNA)
RNA: B1 RNA with U26G, A28G, G31C
DNA 1: CAATCTGAATTCCGGTCTCCC
DNA 2: TGGTGGCTACGACGGGATT
B24: GGGGUGC (DNA:RNA)
RNA: B1 RNA with C25G, U26G, A28G, G31C
DNA 1: CAATCTGAATTCCGGTCTCCC
DNA 2: TGGTGGCTACGACGGGATT
B25: AGGGUGC (DNA:RNA)
RNA: B1 RNA with C25A, U26G, A28G, G31C
DNA 1: CAATCTGAATTCCGGTCTCCC
DNA 2: TGGTGGCTACGACGGGATT
B26: GGGUGCU (DNA:RNA)
RNA: B1 RNA with C25G, U26G, A28U, U29G, G30C, G31U
DNA 1: CAATCTGAATTCCGGTCTCCC
DNA 2: TGGTGGCTACGACGGGATT
B27: GGGUGCG (DNA:RNA)
RNA: B1 RNA with C25G, U26G, A28U, U29G, G30C
DNA 1: CAATCTGAATTCCGGTCTCCC
DNA 2: TGGTGGCTACGACGGGATT
B28: AGUCCCC (DNA:RNA)
RNA: GGGAGACCGGAAUUCAGAUUGUCCAGUCCCCUUAAAUCCCGUCGUAGCCACCA
DNA 1: CAATCTGAATTCCGGTCTCCC
DNA 2: TGGTGGCTACGACGGGATT
B29: CUUCGCU (DNA:RNA)
RNA: B28 RNA with A25C, G26U, C29G, C31U
DNA 1: CAATCTGAATTCCGGTCTCCC
DNA 2: TGGTGGCTACGACGGGATT
B30: GCGUUAG (DNA:RNA)
RNA: B1 RNA with C25G, U26C, A28U, G30A
DNA 1: CAATCTGAATTCCGGTCTCCC
DNA 2: TGGTGGCTACGACGGGATT
B31: CUUGGGA (DNA:RNA)
RNA: B1 RNA with G27U, A28G, U29G, G31A
DNA 1: CAATCTGAATTCCGGTCTCCC
DNA 2: TGGTGGCTACGACGGGATT

target: T1, RBFOX1 RRM; test: EMSA; HiTS-Eq, 1 nM pool, 10 min; buffer printed only for the single-RNA assays: 10 mM Tris pH 7.5, 150 mM NaCl, 3.4 mM EDTA, 0.001% NP-40, 30 C; details: tags: His6 N-terminal (pET28a); label: 5' 32P
Procedure, shortened: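 Purified RbFox RRM, wild type or mutant, was incubated for 10 min in 50 µL with 1 nM of a 5′-radiolabelled RNA pool carrying 7 randomized nucleotides, whose flanks were annealed to DNA oligonucleotides, over a series of increasing protein concentrations. Unbound RNA was resolved on 8% native PAGE, cut out, reverse-transcribed, barcoded by PCR and sequenced on an Illumina HiSeq 2500. Relative association constants were derived from changes in read counts for each RNA species versus the control reaction and normalised to the cognate motif.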

Binder | binding signal
B1 | 0.0123 KA relative to UGCAUGU
B2 | 0.0109 KA relative to UGCAUGU
B3 | 0.0111 KA relative to UGCAUGU
B4 | 0.0101 KA relative to UGCAUGU
B5 | 0.0187 KA relative to UGCAUGU
B6 | 0.0115 KA relative to UGCAUGU
B7 | 0.033 KA relative to UGCAUGU
B8 | 0.0294 KA relative to UGCAUGU
B9 | 0.0317 KA relative to UGCAUGU
B10 | 0.0197 KA relative to UGCAUGU
B11 | 0.0377 KA relative to UGCAUGU
B12 | 0.00883 KA relative to UGCAUGU
B13 | 0.0244 KA relative to UGCAUGU
B14 | 0.0216 KA relative to UGCAUGU
B15 | 0.00954 KA relative to UGCAUGU
B16 | 0.0151 KA relative to UGCAUGU

Binder | binding signal
B17 | 0.0064 KA relative to UGCAUGU
B18 | 0.00931 KA relative to UGCAUGU
B19 | 0.00552 KA relative to UGCAUGU
B20 | 0.00144 KA relative to UGCAUGU
B21 | 0.0238 KA relative to UGCAUGU
B22 | 0.0149 KA relative to UGCAUGU
B23 | 0.0369 KA relative to UGCAUGU
B24 | 0.0467 KA relative to UGCAUGU
B25 | 0.0198 KA relative to UGCAUGU
B26 | 0.0276 KA relative to UGCAUGU
B27 | 0.023 KA relative to UGCAUGU
B28 | 0.0101 KA relative to UGCAUGU
B29 | 0.0136 KA relative to UGCAUGU
B30 | 0.0109 KA relative to UGCAUGU
B31 | 0.00252 KA relative to UGCAUGU
